# Experimental data taken from PubChem BioAssay (NCI).
# The panel holds about 79,000 compounds, 15% with a hit somewhere; the sample as a whole holds those more often. A number with no mark means an inactive call. Calls of active or inactive are those of the source. Cut-off read from the data, not from the text of the source: active = growth inhibition above about 70%; inactive = the rest.
# Assay: NCI Yeast Anticancer Drug Screen. Data for the cln2 rad14 strain (AID 165);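 note: 0% = growth equal to vehicle treated cultures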
# Conditions: S. cerevisiae cln2 rad14 strain, at 50.0 µM (retest, dose inferred, filed as 5.0), hits give high values
# Outline: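 The screen exposed genetically defined yeast (cln2 rad14) to test compounds and scored growth inhibition relative to vehicle-treated controls.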
row,SMILES,growth inhibition
1,CC(=O)O/N=C1/CCC2C3CC=C4CC(OC(C)=O)CCC4(C)C3CCC12C (stereo not drawn),87% (active)
2,Clc1ccc(CNc2ccc(Br)cc2)cc1,80% (active)
3,Cc1cnc(C#N)c(C#N)n1,7%

# Same assay, conditions: S. cerevisiae cln2 rad14 strain, at 50.0 µM, hits give high values
row,SMILES,growth inhibition
1,O=C(O)CCCCCCCCCCOc1ccc(Cl)cc1Cl,5.5%
2,C=C(CN1CCCC1)C(=O)c1ccc(OC)cc1,-20.4%
3,CNC(=O)OCc1c(COC(=O)NC)c(-c2ccc(OC)cc2)n2c1CCC2,73.7% (active)
4,CCCCC(=S)N1CCN(c2ccccc2)CC1,14.9%
5,CCN(CC)C(=S)N/N=C/c1cc(OC)ccc1O,53.5%
6,COc1ccc2c(c1)CN1C(CCC3c4ccccc4NC31)C2 (stereo not drawn),51.3%
7,CCCCC(=O)N/N=C(\C)[C@]1(O)Cc2c(O)c3c(c(O)c2[C@@H](OC2CC(N)C(O)C(C)O2)C1)C(=O)c1c(OC)cccc1C3=O (stereo partly drawn),97.1% (active)
8,C=C1C(=O)C23OC2C1CCC(=O)C1(C)CC[C@H](OC(C)=O)C(C)(C)[C@H]1CC3O (stereo partly drawn),99.2% (active)
9,Cc1nc(N)sc1N=Nc1ccc(Cl)cc1Cl,84.3% (active)
10,O=C(O)c1cc2c3ccccc3sc2c2ccccc12,2.45%
11,COc1ccc2c(c1)C(Br)CCC(Br)C2=O (stereo not drawn),33.5%
12,Cc1cc(OCCl)ccc1[N+](=O)[O-],15.6%
13,COC(=O)c1nnc(C(=O)OC)c2c1[nH]c1ccccc12,10.6%
14,O=S(Nc1ccccc1Br)c1ccccc1 (stereo not drawn),-3.25%
15,Cc1c2c(c(C)c3c1OC(C)(C)CC3)OC(C)(C)CC2,46.5%
16,O=c1cc(CSc2ccc(Cl)cc2)occ1O,13.2%
17,Cc1ccc2c(c1)[n+]([O-])c(N)n[n+]2[O-],40.2%
18,CC(=O)c1c2c(cc3c1CC1(C3)Cc3cc4c(c(C(=O)O)c3C1)CCC4)CCC2 (stereo not drawn),84.2% (active)
19,CCCCCCCCCCC(NC(C)=O)(C(=O)OCC)C(=O)OCC,98.3% (active)
20,Cc1nc2c(cnn2C)cc1CCc1ccccc1,25.1%

row,SMILES,growth inhibition
1,CCc1cccc(C)c1NC(=O)C(=O)CC(=O)c1ccccc1Cl,-12.6%
2,COc1nc(N)c(N=O)c(OCc2ccccc2)n1,89.8% (active)
3,O=C1O/C(=C2\OC(=O)c3ccccc32)c2ccccc21,47.8%
4,Cc1ccc(O)c(C(C)(C)c2ccccc2)c1,98.7% (active)
5,CCOC(=O)NN(C(=O)OCC)c1ccc(N=Nc2ccc(OC)cc2)n1C,71.5% (active)
6,S=C(NCc1ccccc1)[S][Sb]([S]C(=S)NCc1ccccc1)[c]1ccccc1,69.8%
7,O=CCCCc1cc2c(cc1Br)CCC2,72.2% (active)
8,CCC(C)CNCCCCCNc1cc(OC)cc2cccnc12 (stereo not drawn),48.2%
9,CNC(=O)NC(c1cc(OC)c(OC)c(OC)c1)c1cc2c(cc1O)OCO2 (stereo not drawn),23.6%
10,CCCCCCCSCc1nc2ccccc2c(C)[n+]1[O-],94.8% (active)
11,Cc1[nH]c(=O)[nH]c(=O)c1CN(C)Cc1cc(Cl)cc(Cl)c1O,22%
12,O=C(N/C(=C\c1cccc([N+](=O)[O-])c1)c1nc2ccccc2s1)c1ccccc1,98.1% (active)
13,CC1NS(=O)(=O)N(C)C1=O (stereo not drawn),36.7%
14,Cc1csc2[n+]1C(=O)/C(=C\c1ccc([N+](=O)[O-])cc1)S2,57.5%
15,CC(C)c1ccc2c(c1)CCC1C(C)(C(=O)O)CCCC21C (stereo not drawn),96.9% (active)
16,COc1ncnc2nc(SC)[nH]c12,99.7% (active)
17,CCN(CC)C(=O)CCCCC(=O)OC(C)C,86.2% (active)
18,CC(=O)O/N=C1/CCC2C3CC=C4CC(OC(C)=O)CCC4(C)C3CCC12C (stereo not drawn),85% (active)
19,Clc1ccc(CNc2ccc(Br)cc2)cc1,82.2% (active)
20,Cc1cnc(C#N)c(C#N)n1,12.2%

# Assay: NCI Yeast Anticancer Drug Screen. Data for the bub3 strain (AID 167)
# Conditions: S. cerevisiae bub3 mutant strain, at 5.0 µM (retest, dose inferred, filed as 0.5), hits give high values
# Outline: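 Part of a panel of yeast mutants defective in DNA damage repair or cell cycle regulation. Each strain is grown with compound, and inhibition is calculated relative to solvent-treated cultures.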
row,SMILES,growth inhibition
1,O=C(O)CCCCCCCCCCOc1ccc(Cl)cc1Cl,-1%
2,C=C(CN1CCCC1)C(=O)c1ccc(OC)cc1,-6%
3,CNC(=O)OCc1c(COC(=O)NC)c(-c2ccc(OC)cc2)n2c1CCC2,50%
4,CCCCC(=S)N1CCN(c2ccccc2)CC1,2%
5,CCN(CC)C(=S)N/N=C/c1cc(OC)ccc1O,-38%
6,COc1ccc2c(c1)CN1C(CCC3c4ccccc4NC31)C2 (stereo not drawn),-35%
7,CCCCC(=O)N/N=C(\C)[C@]1(O)Cc2c(O)c3c(c(O)c2[C@@H](OC2CC(N)C(O)C(C)O2)C1)C(=O)c1c(OC)cccc1C3=O (stereo partly drawn),15%
8,C=C1C(=O)C23OC2C1CCC(=O)C1(C)CC[C@H](OC(C)=O)C(C)(C)[C@H]1CC3O (stereo partly drawn),92% (active)
9,Cc1nc(N)sc1N=Nc1ccc(Cl)cc1Cl,1%
10,O=C(O)c1cc2c3ccccc3sc2c2ccccc12,-3%
11,COc1ccc2c(c1)C(Br)CCC(Br)C2=O (stereo not drawn),-36%
12,Cc1cc(OCCl)ccc1[N+](=O)[O-],15%
13,COC(=O)c1nnc(C(=O)OC)c2c1[nH]c1ccccc12,0%
14,O=S(Nc1ccccc1Br)c1ccccc1 (stereo not drawn),-4%
15,Cc1c2c(c(C)c3c1OC(C)(C)CC3)OC(C)(C)CC2,-5%
16,O=c1cc(CSc2ccc(Cl)cc2)occ1O,-3%
17,Cc1ccc2c(c1)[n+]([O-])c(N)n[n+]2[O-],-7%
18,CC(=O)c1c2c(cc3c1CC1(C3)Cc3cc4c(c(C(=O)O)c3C1)CCC4)CCC2 (stereo not drawn),63%
19,CCCCCCCCCCC(NC(C)=O)(C(=O)OCC)C(=O)OCC,0%
20,Cc1nc2c(cnn2C)cc1CCc1ccccc1,23%

row,SMILES,growth inhibition
1,CCc1cccc(C)c1NC(=O)C(=O)CC(=O)c1ccccc1Cl,-2%
2,COc1nc(N)c(N=O)c(OCc2ccccc2)n1,97% (active)
3,O=C1O/C(=C2\OC(=O)c3ccccc32)c2ccccc21,1%
4,Cc1ccc(O)c(C(C)(C)c2ccccc2)c1,-49%
5,CCOC(=O)NN(C(=O)OCC)c1ccc(N=Nc2ccc(OC)cc2)n1C,-40%
6,S=C(NCc1ccccc1)[S][Sb]([S]C(=S)NCc1ccccc1)[c]1ccccc1,-11%
7,O=CCCCc1cc2c(cc1Br)CCC2,23%
8,CCC(C)CNCCCCCNc1cc(OC)cc2cccnc12 (stereo not drawn),39%
9,CNC(=O)NC(c1cc(OC)c(OC)c(OC)c1)c1cc2c(cc1O)OCO2 (stereo not drawn),-16%
10,CCCCCCCSCc1nc2ccccc2c(C)[n+]1[O-],-2%
11,Cc1[nH]c(=O)[nH]c(=O)c1CN(C)Cc1cc(Cl)cc(Cl)c1O,-8%
12,O=C(N/C(=C\c1cccc([N+](=O)[O-])c1)c1nc2ccccc2s1)c1ccccc1,40%
13,CC1NS(=O)(=O)N(C)C1=O (stereo not drawn),6%
14,Cc1csc2[n+]1C(=O)/C(=C\c1ccc([N+](=O)[O-])cc1)S2,26%
15,CC(C)c1ccc2c(c1)CCC1C(C)(C(=O)O)CCCC21C (stereo not drawn),-9%
16,COc1ncnc2nc(SC)[nH]c12,-1%
17,CCN(CC)C(=O)CCCCC(=O)OC(C)C,-3%
18,CC(=O)O/N=C1/CCC2C3CC=C4CC(OC(C)=O)CCC4(C)C3CCC12C (stereo not drawn),-7%
19,Clc1ccc(CNc2ccc(Br)cc2)cc1,3%
20,Cc1cnc(C#N)c(C#N)n1,-1%
